The results in this text go back to PubChem BioAssay.

Values without a mark were called inactive. For some of these results: Measured potencies and affinities stand elsewhere. Calls of active or inactive are those of the source. Unless noted, how the calls were made is not given here.

Test [1] in a line: antimalarial activity against Dd2 strain (AID 2302;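 active means growth inhibition above 50% at the single 2 µM test dose, taken to imply half-maximal potency below 2 µM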;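 further: 0% = DMSO untreated growth and 100% = chloroquine plus artemisinin killed control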). The note with it: P. falciparum Dd2 in RBCs, LDH growth readout, 72 h; at 2 µM; active compounds read high.
The nature of test [2]: human hepatoma cell viability loss – ATP luminescence, cytotoxicity control for P. falciparum antimalarial project, primary screen (AID 2303;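 active means inhibition above 50%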;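 further: 0% = DMSO wells and 100% = digitonin-killed cells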). The note with it: HepG2 viability, 24-48 h, at 10 µM, active compounds read high.
The target in test [3] is L-lactate dehydrogenase (Plasmodium falciparum (isolate CDC / Honduras)) (UniProt Q27743). The test can be described thus: PfLDH activity inhibition – cell lysate, 3D7 strain, counter-screen for P. falciparum growth inhibition project (AID 2304).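 Further: 0% = vehicle and 100% = reference inhibitor.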 The following applies: P. falciparum 3D7 crude extract, LDH APAD/NBT absorbance; at 2 µM; active compounds read high. (In general: A counterscreen serves to expose hits that act by an unwanted route or on another target.)

Test [4] can be described thus: inhibition of 3D7 malaria parasite growth – strain 3D7 (AID 2306).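 Further: 0% = DMSO wells and 100% = chloroquine plus artemisinin control wells.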 The note with it: P. falciparum 3D7 erythrocytic growth, LDH absorbance, 72 h; at 2 µM; active compounds read high.
Test [5] addresses Calcium-dependent protein kinase 1 (Plasmodium falciparum (isolate 3D7)) (UniProt P62344). Description: PfCDPK1 kinase inhibitors, biochemical, TCAMS library (AID 1159585; cut-off not given, nearly all actives have IC50 up to about 0.98 µM;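 further: inhibitors leave more ATP so luminescence rises with inhibition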). The note with it: recombinant PfCDPK1, Kinase-Glo ATP depletion luminescence. A general note: Kinase-Glo reads ATP consumption through a luciferase reaction.
Test [6] concerns the target Plasmodium falciparum protein kinase 6 (PK6, PF3D7_1337100) (UniProt Q8IDW1). Description: PfPK6 kinase inhibitors, biochemical, TCAMS library (AID 1159586). The note with it: recombinant PfPK6, Kinase-Glo ATP depletion luminescence.
The target in test [7] is Protein kinase 7 (PK7), Plasmodium falciparum 3D7 (PF3D7_0213400) (UniProt Q7YTF7). Description: inhibition of Plasmodium PK7 catalytic activity – biochemical, TCAMS antimalarial set, Kinase-Glo luminescence (AID 1159587). The note with it: recombinant PfPK7, Kinase-Glo ATP depletion luminescence.
In test [8] the target is Calcium-dependent protein kinase 4 (Plasmodium falciparum (isolate 3D7)) (UniProt Q8IBS5). The test can be described thus: PfCDPK4 kinase inhibitors, biochemical, TCAMS library (AID 1159588; cut-off not given, nearly all actives have IC50 up to about 0.91 µM). The following applies: recombinant PfCDPK4, Kinase-Glo ATP depletion luminescence.
Calcium-dependent protein kinase 4 (Plasmodium falciparum (isolate 3D7)), sequence (Q8IBS5 whole entry, looked up): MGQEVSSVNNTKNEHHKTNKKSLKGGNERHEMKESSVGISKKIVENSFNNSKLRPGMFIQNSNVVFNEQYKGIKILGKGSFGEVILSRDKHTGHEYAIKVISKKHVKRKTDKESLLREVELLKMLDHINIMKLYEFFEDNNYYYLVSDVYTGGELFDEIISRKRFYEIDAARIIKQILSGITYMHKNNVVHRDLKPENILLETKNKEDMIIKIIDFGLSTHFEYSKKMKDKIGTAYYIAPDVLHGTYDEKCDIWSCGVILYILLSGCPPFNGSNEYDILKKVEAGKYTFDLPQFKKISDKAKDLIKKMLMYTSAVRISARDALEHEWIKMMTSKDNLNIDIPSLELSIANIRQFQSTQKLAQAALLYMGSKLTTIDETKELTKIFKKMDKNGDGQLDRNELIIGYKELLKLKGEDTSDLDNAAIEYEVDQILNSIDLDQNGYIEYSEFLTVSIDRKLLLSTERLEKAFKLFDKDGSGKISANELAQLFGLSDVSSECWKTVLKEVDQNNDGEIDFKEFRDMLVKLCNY

L-lactate dehydrogenase (Plasmodium falciparum (isolate CDC / Honduras)), sequence (Q27743 whole entry, looked up): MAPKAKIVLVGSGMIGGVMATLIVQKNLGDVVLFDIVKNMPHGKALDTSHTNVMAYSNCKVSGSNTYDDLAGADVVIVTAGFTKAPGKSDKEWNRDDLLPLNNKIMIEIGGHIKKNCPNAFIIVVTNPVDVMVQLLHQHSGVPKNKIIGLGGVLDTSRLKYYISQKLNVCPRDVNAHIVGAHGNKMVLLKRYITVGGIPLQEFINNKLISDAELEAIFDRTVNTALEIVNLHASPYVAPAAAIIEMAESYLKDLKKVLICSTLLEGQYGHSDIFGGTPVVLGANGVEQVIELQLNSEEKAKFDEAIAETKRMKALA
Calcium-dependent protein kinase 1 (Plasmodium falciparum (isolate 3D7)), sequence (P62344 whole entry, looked up): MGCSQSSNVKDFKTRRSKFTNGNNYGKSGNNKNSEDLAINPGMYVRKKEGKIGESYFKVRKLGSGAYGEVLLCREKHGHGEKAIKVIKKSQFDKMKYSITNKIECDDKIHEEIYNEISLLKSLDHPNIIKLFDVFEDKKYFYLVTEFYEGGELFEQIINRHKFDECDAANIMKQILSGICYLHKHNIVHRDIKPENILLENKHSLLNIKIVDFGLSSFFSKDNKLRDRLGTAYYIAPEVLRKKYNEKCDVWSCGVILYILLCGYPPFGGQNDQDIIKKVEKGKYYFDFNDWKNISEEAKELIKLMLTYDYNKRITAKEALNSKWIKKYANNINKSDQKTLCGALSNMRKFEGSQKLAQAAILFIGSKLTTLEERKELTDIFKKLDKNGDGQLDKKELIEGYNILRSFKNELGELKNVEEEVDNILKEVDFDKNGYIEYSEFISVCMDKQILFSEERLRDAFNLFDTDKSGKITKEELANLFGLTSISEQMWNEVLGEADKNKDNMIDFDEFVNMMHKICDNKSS
Plasmodium falciparum protein kinase 6 (PK6, PF3D7_1337100), sequence (Q8IDW1 1-305): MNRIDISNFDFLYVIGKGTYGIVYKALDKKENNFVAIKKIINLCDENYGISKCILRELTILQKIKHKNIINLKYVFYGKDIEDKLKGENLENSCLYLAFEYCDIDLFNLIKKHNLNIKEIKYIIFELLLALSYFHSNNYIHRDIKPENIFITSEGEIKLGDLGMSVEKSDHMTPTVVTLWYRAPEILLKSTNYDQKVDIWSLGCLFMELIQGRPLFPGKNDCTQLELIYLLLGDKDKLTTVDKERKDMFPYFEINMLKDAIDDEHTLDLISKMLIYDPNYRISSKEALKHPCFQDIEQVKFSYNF
Protein kinase 7 (PK7), Plasmodium falciparum 3D7 (PF3D7_0213400), sequence (Q7YTF7 1-343): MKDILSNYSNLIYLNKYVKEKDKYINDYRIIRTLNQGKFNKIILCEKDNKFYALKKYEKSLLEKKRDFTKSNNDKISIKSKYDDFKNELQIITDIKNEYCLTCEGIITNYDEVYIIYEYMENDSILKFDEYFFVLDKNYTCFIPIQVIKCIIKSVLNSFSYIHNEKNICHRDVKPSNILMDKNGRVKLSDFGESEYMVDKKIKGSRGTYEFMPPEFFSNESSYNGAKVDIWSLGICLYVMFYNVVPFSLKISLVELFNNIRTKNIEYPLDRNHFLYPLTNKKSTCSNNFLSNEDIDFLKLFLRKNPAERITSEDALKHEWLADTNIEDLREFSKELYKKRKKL

Regarding `c1ccc(COc2ccc(COc3ccc(Cn4ccnc4)cc3)cc2)cc1`, the growth inhibition in test [1] was 45%; in test [4], 86% (active). Moreover, the inhibition in test [2] was 9%; in test [3], 0%. Also, the result in test [5], in test [6], in test [7] and in test [8] was inactive.
As for `COc1ccc(-c2ccnc(-c3cccc(-c4ccccn4)n3)c2)cc1`, the figures for the growth inhibition in test [1] and in test [4] were 84% (active) and 97% (active), respectively. Also, the inhibition in test [2] is 44%; in test [3], -1%. In addition, the outcome in test [5], in test [6], in test [7] and in test [8] was inactive.
Turning to `c1cc(CNCCN2CCNCC2)cc(-c2cccc(-c3nc4ccccc4[nH]3)c2)c1`, the growth inhibition in test [1] was 1%; in test [4], 89% (active). In addition, the inhibition in test [2] was 11%; in test [3], -3%. Besides, the outcome in test [5], in test [6], in test [7] and in test [8] was inactive.
For `COc1ccccc1N1CCN(CCCCN(C(=O)Nc2cccc(Cl)c2)C(=O)Nc2cccc(Cl)c2)CC1`, the growth inhibition in test [1] was 65% (active); in test [4] it was 100% (active). The results for the inhibition in test [2] and in test [3] were 4% and 7%, respectively. The outcome in test [5], in test [6], in test [7] and in test [8] was inactive.
As to `Cc1cccc(CN2CCC(Oc3ccc(NC(=O)c4cccs4)cc3Cl)CC2)n1`, the growth inhibition in test [1] is 88% (active); in test [4] it was 86% (active). Further, the values for the inhibition in test [2] and in test [3] were 27% and 7%, respectively. For the same molecule, the outcome in test [5], in test [6], in test [7] and in test [8] was inactive.
Consider `Cc1nnc(-c2ccc3ccccc3c2)c2cn(-c3cccc([N+](=O)[O-])c3)nc12`, for which the growth inhibition in test [1] was 67% (active); in test [4] it was 91% (active). Moreover, the inhibition is 29% in test [2] and 3% in test [3]. Besides, the outcome in test [5], in test [6], in test [7] and in test [8] was inactive.
Consider `Cc1cc(Br)cnc1CCCCN=C1NC(=O)CN1C`, for which the growth inhibition in test [1] is 26%; in test [4], 95% (active). Besides, the figures for the inhibition in test [2] and in test [3] were 63% (active) and 2%, respectively. Moreover, the outcome in test [5], in test [6], in test [7] and in test [8] was inactive.
Consider `NC(=NCCc1ccccc1Cl)c1ccc2ccccc2c1`, for which the growth inhibition in test [1] is 11%; in test [4] it was 88% (active). In addition, the inhibition is 25% in test [2] and -2% in test [3]. For the same molecule, the result in test [5], in test [6], in test [7] and in test [8] was inactive.
Regarding `CC=CCON1C(N)=NC(N)=NC1(C)C`, the growth inhibition in test [1] is 1%; in test [4] it was 94% (active). In addition, the inhibition was 57% (active) in test [2] and 5% in test [3]. In addition, the result in test [5], in test [6], in test [7] and in test [8] was inactive.
For the molecule `CC(=O)c1ccc(NC(=O)NNC(=O)c2ccc(CCN3CCC(c4nc(COCC(F)(F)F)c(-c5ccc(F)cc5)o4)CC3)cc2)cc1`, the growth inhibition in test [1] was 27%; in test [4], 96% (active). The inhibition in test [2] is 17%; in test [3], -10%. The outcome in test [5], in test [6], in test [7] and in test [8] was inactive.
For the molecule `N#Cc1cccc(CN2CCCN(Cc3ccc(C(=O)Nc4ccc(Cl)cc4)cc3)CC2)c1`, the growth inhibition is 21% in test [1] and 98% (active) in test [4]. Moreover, the inhibition in test [2] was 48%; in test [3], 1%. Also, the outcome in test [5], in test [6], in test [7] and in test [8] was inactive.
With `NS(=O)(=O)c1ccc(CNC(=O)c2cnc3c(O)cccc3c2Nc2cccc(NC(=O)c3ccc(Cl)c(Cl)c3)c2)cc1`, the growth inhibition is 35% in test [1] and 97% (active) in test [4]. The inhibition in test [2] is 56% (active); in test [3] it was -1%. Besides, the result in test [5], in test [6], in test [7] and in test [8] was inactive.
For `FC(F)(F)c1ccc2nc(-c3cccc(-c4cccc(CN5CCN(c6ccncc6)CC5)c4)c3)[nH]c2c1`, the results for the growth inhibition in test [1] and in test [4] were 99% (active) and 100% (active), respectively. In addition, the values for the inhibition in test [2] and in test [3] were 93% (active) and 3%, respectively. The outcome in test [5], in test [6], in test [7] and in test [8] was inactive.
As for `CN1CCC(C(=O)Nc2cccc(-c3cccc(-c4nc5ccc(F)cc5[nH]4)c3)c2)CC1`, the growth inhibition in test [1] is 27%; in test [4] it was 101% (active). In addition, the inhibition in test [2] was 32%; in test [3], 0%. Besides, the outcome in test [5], in test [6], in test [7] and in test [8] was inactive.
As for `Cc1ccoc1C(=O)Nc1cccc(-c2cccc(-c3nc4c(C)cccc4[nH]3)c2)c1`, the results for the growth inhibition in test [1] and in test [4] were 79% (active) and 101% (active), respectively. Further, the inhibition in test [2] is 17%; in test [3] it was -3%. The result in test [5], in test [6], in test [7] and in test [8] was inactive.
Consider `OCCN1CCN(c2nc(Nc3cccc(F)c3)c3cnn(-c4ccccc4)c3n2)CC1`, for which the results for the growth inhibition in test [1] and in test [4] were 76% (active) and 100% (active), respectively. In addition, the inhibition in test [2] was 89% (active); in test [3] it was -2%. In addition, the outcome in test [5], in test [6], in test [7] and in test [8] was inactive.
For the molecule `O=C(/C=C/c1ccc(Cl)c(Cl)c1)NCCCCCN1CCCC(C(=O)Nc2ccc(Cl)c(Cl)c2)C1` (stereo not given), the growth inhibition in test [1] was 11%; in test [4], 100% (active). In addition, the figures for the inhibition in test [2] and in test [3] were 53% (active) and -1%, respectively. The outcome in test [5], in test [6], in test [7] and in test [8] was inactive.
On to `CCC(CO)NCC(O)Cn1c2ccc(Cl)cc2c2cc(Cl)ccc21` (stereo not given), for which the growth inhibition was 88% (active) in test [1] and 96% (active) in test [4]. Also, the inhibition in test [2] was 11%; in test [3] it was -2%. Also, the outcome in test [5], in test [6], in test [7] and in test [8] was inactive.
In the case of `CC(=O)Nc1cccc(C(=O)Nc2ccc(-c3cccc(-c4nc5c(C)cccc5[nH]4)c3)cc2)c1`, the growth inhibition in test [1] is 50% (active); in test [4], 100% (active). Besides, the inhibition is 86% (active) in test [2] and -4% in test [3]. Moreover, the result in test [5], in test [6], in test [7] and in test [8] was inactive.
For the molecule `COc1cc(C)c(NC(=O)c2cccc3c(=O)c(C)c(-c4ccccc4)oc23)cc1OC`, the results for the growth inhibition in test [1] and in test [4] were 32% and 86% (active), respectively. The results for the inhibition in test [2] and in test [3] were 96% (active) and 2%, respectively. Also, the result in test [5], in test [6], in test [7] and in test [8] was inactive.

For orientation: inhibition means the change of the read-out against control, counted positive when it falls.
